In the library only some 6.5% were active in any assay of this set; here they are far more common.
Marburg entry inh – blocks Marburg virus binding to or entry into cells; 300,000 tested, 1.8% active; AID 540276; Marburg virus pseudotyped entry inhibition, cell reporter; Potency, µM (highest dose often 37.8 µM), inactives show top-dose activity change, negative = inhibition, hits mostly inhibitors; calls by dose curve; tested in HEK293 cells; note: potency is the fitted concentration of half-maximal effect
Vaccinia Venus – vaccinia inhibition (Venus reporter); Potency, µM (highest dose often 36.5 µM), inactives show at the highest dose activity change, negative = inhibition, usual class: inhibitors; 330,000 tested, 0.46% active; AID 720580; Vaccinia virus Venus reporter expression, fluorescence; calls by dose curve; tested in A549 cells; note: potency is the fitted concentration of half-maximal effect; nearly all actives have a fitted effect of over 30% in size
HCMV inh – inhibitors of human cytomegalovirus; HFF cells, HCMV-luciferase reporter, 72 h; active compounds read low; activity change, negative = inhibition, % at 57.5 µM; 410,000 tested, 4.5% active; AID 1259415; in the data active = activity change below about -60%; inconclusive = no clear call, values can overlap the other calls; inactive = above about -39%
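Inhibition of viral replication was scored as loss of reporter luminescence in HFFs infected with HCMV-luciferase (MOI 1 PFU/cell) for 72 h; compounds tested at 2 doses, normalized to buffer and Salinomycin controls.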
FMDV inh – blocks foot and mouth disease virus; FMDV antiviral cell-based qHTS; Potency, µM (top dose mostly 57.9 µM), inactives show at the highest dose activity change, negative = inhibition, most hits filed as inhibitors; 410,000 tested, 1.2% active; calls by dose curve; tested in HEK293T cells; note: read-out not given here; potency is the fitted concentration of half-maximal effect; nearly all actives have a fitted effect of over 45% in size
VACV mCherry inh – vaccinia inhibition (mCherry reporter) | AID 720579 | 310,000 tested, 0.63% active | Potency, µM (doses to about 36.5 µM), without a hit: at the highest dose activity change, negative = inhibition, usual class: inhibitors | Vaccinia virus mCherry reporter infection, fluorescence; calls by dose curve; tested in A549 cells; note: potency is the fitted concentration of half-maximal effect; nearly all actives have a fitted effect of over 35% in size
LASV entry inh – blocks Lassa virus binding to or entry into cells; Lassa virus pseudotype entry inhibition, cell reporter; Potency, µM (doses to about 37.9 µM), for the others: top-dose activity change, negative = inhibition, hits mostly inhibitors; 300,000 tested, 1.2% active; calls by dose curve; tested in HEK293 cells; note: potency is the fitted concentration of half-maximal effect; nearly all actives have a fitted effect of over 50% in size
Active calls of the source: *; ! = repeats disagree; [ ] = remark or other dose. % is set by controls: 0 for no effect and ±100 for the full control effect.

`O=C(O)C1CSC(c2ccccc2Cl)N1C(=O)c1ccc(Cl)cc1` (configuration not stated) gave Marburg entry inh inconclusive, Vaccinia Venus -8.1%, HCMV inh -61.0*, FMDV inh -23.2%, VACV mCherry inh -11.5% and LASV entry inh -1.9%.
CCN(CC)CCNCc1cc(Br)ccc1OCC(=O)NCc1ccccc1 was read as Marburg entry inh inconclusive, HCMV inh -23.7, FMDV inh -8.4% and LASV entry inh -16.6%.
`COC(=O)[C@]1(C#N)[C@@H](c2ccccc2)C(=O)N(Cc2ccc(Cl)cc2)[C@@H]1c1ccc(OC)cc1` gave HCMV inh -29.9.
CC(C)(C)OC(=O)N1CC=C2C(C#N)=C(N)C(C#N)(C#N)C(c3cccs3)C2C1 (configuration not stated) was read as Marburg entry inh -22.7%, HCMV inh 42.9, FMDV inh 22.4µM* and LASV entry inh -11.0%.
CCCN(C(=O)Cn1cnc2onc(-c3ccc(F)cc3)c2c1=O)c1cccc(Cl)c1 was read as Vaccinia Venus -12.1%, HCMV inh 9.2, FMDV inh -19.9%, VACV mCherry inh -16.5% and LASV entry inh -1.7%[46.1 µM].
`Fc1ccccc1N1CCN(C2CCN(Cc3c[nH]c4ccccc34)CC2)CC1` gave Marburg entry inh 9.2µM*, Vaccinia Venus 0.0%, HCMV inh -18.1, VACV mCherry inh -8.9% and LASV entry inh inconclusive.
`O=C(N/N=C/c1cccc2cccnc12)c1ccccc1O` gave HCMV inh -102.9* and FMDV inh 1.2%.
Screening CCC(O)C1CCN(Cc2cn(Cc3ccccc3)nc2-c2cc3ccccc3o2)CC1 (configuration not stated) returned Vaccinia Venus -26.8%, HCMV inh -61.3*, FMDV inh -5.6% and VACV mCherry inh -7.4%.
Cc1cccc(Nc2nc(NCc3ccco3)c3ccccc3n2)c1 was read as Marburg entry inh inconclusive, Vaccinia Venus 12.6µM*, HCMV inh -94.8*, FMDV inh 28.2µM*, VACV mCherry inh inconclusive and LASV entry inh 5.8µM*.
Screening O=C(Nc1ccc2c(c1)OCCO2)c1ccc(Br)c(S(=O)(=O)N2CCOCC2)c1 returned Marburg entry inh inconclusive, Vaccinia Venus -14.2%, HCMV inh -36.7, FMDV inh 17.8µM*, VACV mCherry inh -18.9% and LASV entry inh inconclusive.
COCCCNc1nc2c(c(=O)[nH]c(=O)n2C)n1C[C@@H](O)COc1ccccc1 was read as Marburg entry inh 20.5%.
For CCOC(=O)N1CCC(NC(=O)c2ccc3c(c2)N=C(C)c2c(C)ccc(C)c2S3)CC1 the results were HCMV inh -93.1* and FMDV inh -23.9%.
Screening COc1ccccc1CNC(=O)C1CCN(S(=O)(=O)c2cccc3nonc23)CC1 returned Marburg entry inh -0.3%[46.1 µM], Vaccinia Venus -16.6%, HCMV inh -19.0, FMDV inh -4.2%, VACV mCherry inh -7.2% and LASV entry inh inconclusive.
`O=C(c1sccc1Br)N1CCN(Cc2ccc3c(c2)OCO3)CC1` gave Marburg entry inh -18.5%[46.1 µM], Vaccinia Venus -14.6%, HCMV inh -63.2*, FMDV inh -27.2%, VACV mCherry inh -17.1% and LASV entry inh -2.7%[46.1 µM].
CC(C)=CCc1c2c(c(O)c3c(=O)c4c(oc13)-c1cc(O)c(O)cc1OC4C=C(C)C)C=CC(C)(C)O2 (configuration not stated) was read as Vaccinia Venus inconclusive, FMDV inh inconclusive and VACV mCherry inh 11.2µM*.
O=C(CNCC(=O)Nc1ccc(F)c(F)c1F)Nc1ccc(F)c(F)c1F was read as HCMV inh -82.8* and FMDV inh -4.4%.
For COC(=O)c1cccc(Nc2ncnc3ccc(C)cc23)c1 the results were Marburg entry inh inconclusive, Vaccinia Venus -16.5%, HCMV inh -14.6, VACV mCherry inh -23.8% and LASV entry inh 13.8%.
Screening Cc1ccn2cc(-c3cccc(S(=O)(=O)N4CCCC4)c3)nc2c1 returned Marburg entry inh inconclusive, Vaccinia Venus -17.2%, HCMV inh -64.1*, FMDV inh -2.5%, VACV mCherry inh inactive and LASV entry inh inconclusive.
CC(C)(C)C(=O)N1CCc2cc(-c3csc(N)n3)ccc21 was read as Marburg entry inh inconclusive, Vaccinia Venus -28.3%, HCMV inh inconclusive, FMDV inh -48.5%, VACV mCherry inh inconclusive and LASV entry inh 2µM*.
`CC(=O)OC[C@@H]1O[C@H](C/C=N\OC[C@@H](O)COCc2ccco2)C=C[C@@H]1OC(C)=O` gave Marburg entry inh 0.7%[14.2 µM].
O=C(/C=C/c1ccc2c(c1)OCO2)NCc1ccco1 was read as Marburg entry inh -1.5%, Vaccinia Venus -18.6%, HCMV inh 1.0, FMDV inh 21.4%, VACV mCherry inh inactive and LASV entry inh 10µM*.
`CCCCOCCCNC(=O)C[C@@H]1C[C@@]2(C(=O)OC)CC(C)(C)CC=C2N(Cc2ccc3c(c2)OCO3)C1=O` gave Vaccinia Venus inconclusive, HCMV inh -14.9, FMDV inh -19.2% and VACV mCherry inh -19.5%.
For CSc1ncnc2c1ncn2C1OC(CO)C(O)C1O (configuration not stated) the results were Vaccinia Venus -21.6%, FMDV inh -9.8% and VACV mCherry inh -23.2%.
N#Cc1nccnc1S(=O)(=O)c1cccs1 was read as Marburg entry inh -34.7%, Vaccinia Venus -12.8%, HCMV inh -97.0*, FMDV inh inconclusive, VACV mCherry inh -10.0% and LASV entry inh 0.7%.
Screening COc1ccc(/C=C2\SC(=S)N(CCC(=O)N(CCO)c3ccccc3)C2=O)cc1OC returned HCMV inh -60.1* and FMDV inh -18.7%.
For Cc1noc(C)c1C(=O)NCc1ccccc1Br the results were Marburg entry inh -5.3%[46.1 µM], Vaccinia Venus -8.5%, HCMV inh -7.3, FMDV inh -10.0%, VACV mCherry inh inactive and LASV entry inh 2.2%[46.1 µM].
Screening COc1ccccc1NC(=O)CC(=O)Nc1ccccc1OC returned Marburg entry inh 4.6%[46.1 µM], Vaccinia Venus -18.0%, HCMV inh 15.9, FMDV inh 2.1%, VACV mCherry inh -8.9% and LASV entry inh 9.7%[46.1 µM].
Cc1nn(-c2ccccc2)c(C)c1/C=N/NC(=O)CSc1nnc(SCc2ccccc2Cl)s1 was read as Marburg entry inh inconclusive, Vaccinia Venus -18.2%, HCMV inh -17.7, FMDV inh 5.7%, VACV mCherry inh -13.4% and LASV entry inh 2.06µM*.
`Fc1ccccc1-c1csc(=Nc2cccnc2)n1CC1CCCO1` (configuration not stated) gave Marburg entry inh -19.7%, Vaccinia Venus -11.6%, HCMV inh inconclusive, FMDV inh inconclusive, VACV mCherry inh -11.3% and LASV entry inh -1.2%.

High-throughput results (PubChem)
